# Source: PubChem BioAssay
# Values joined by “and” are separate entries in the source; they are usually repeats but may differ in a detail not shown here. Equal entries are not always repeated. Inconclusive results are not listed. Active and inactive are the calls of the source. Unless noted, no cut-off is given here; in the data, nearly all actives have AC50 up to about 26 µM.
# Experiments:
# [1] = growth inhibition of DIPG glioma cells, dose response, cell-based, JHH-DIPG-1, MIPE4.0, CellTiter-Glo, qHTS (AID 1347062; cut-off not given, nearly all actives have AC50 up to about 27 µM;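 for AC50: cells exposed to compound for two days before readout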); details: JHH-DIPG-1 viability, CellTiter-Glo ATP luminescence
# [2] = growth inhibition of DIPG glioma cells, dose response, cell-based, SU-DIPG-IV, MIPE4.0, CellTiter-Glo, qHTS (AID 1347063; cut-off not given, nearly all actives have AC50 up to about 30 µM;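 note: compound exposure lasted 48 hours before the viability readout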); details: SU-DIPG-IV viability, CellTiter-Glo ATP luminescence
# [3] = growth inhibition of DIPG glioma cells, dose response, cell-based, SU-DIPG-XIII, MIPE5.0, CellTiter-Glo, qHTS (AID 1347064; cut-off not given, nearly all actives have AC50 up to about 23 µM;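 for AC50: cells exposed to compound for 48 hours before the viability read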); details: SU-DIPG-XIII viability, CellTiter-Glo ATP luminescence
# [4] = viability loss in pontine glioma line – cell-based, SU-DIPG-XXV, MIPE5.0, CellTiter-Glo, qHTS, dose response (AID 1347065); details: CellTiter-Glo ATP luminescence;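 note: cells exposed to compound for 48 hours before ATP readout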
# [5] = SU-DIPG-VI glioma cell viability, MIPE4.0 library, CellTiter-Glo luminescence, qHTS (AID 1347066; cut-off not given, nearly all actives have AC50 up to about 30 µM;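 note: cells exposed to compound for 48 hours before readout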); details: CellTiter-Glo ATP luminescence
# [6] = JHH-DIPG-1 glioma cell viability, MIPE5.0 library, CellTiter-Glo luminescence, qHTS (AID 1347067); details: JHH-DIPG-1 glioma viability, CellTiter-Glo ATP luminescence;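 note: cells exposed to compound for 48 hours before readout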
# [7] = SU-DIPG-XXV glioma cell viability, MIPE5.0 library, qHTS (AID 1347068; cut-off not given, nearly all actives have IC50 up to about 30 µM;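 for IC50: cells exposed to compound for 48 hours before viability readout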)
# [8] = viability rescue of complex I mutant cybrids, primary screen, cell-based, galactose medium, ATP luminescence (AID 1645843;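 active = z-score of at least 1.8 in each of two replicates, scored against plate mean and spread of sample wells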;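 note: positive z means more ATP and so rescue of galactose-driven cybrid death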); details: complex I mutant cybrid cells, 72 h, stronger effect = higher value
# [9] = molecular target: Mitogen-activated protein kinase 7 (Homo sapiens) (UniProt Q13164); assay: ERK5 transactivation activators in reporter cells, primary screen, cell-based, HTS (AID 1508626;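 active = luciferase signal above three times the same-plate solvent-only control wells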;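 note: luciferase driven by Gal4-ERK5 fusion binding five Gal4 sites before minimal TATA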); details: HeLa Gal4-ERK5 transactivation, 18 h, at 5 µM, stronger effect = higher value
# Chain of Mitogen-activated protein kinase 7 (Homo sapiens) (Q13164 whole entry, looked up, the tested form may be a part): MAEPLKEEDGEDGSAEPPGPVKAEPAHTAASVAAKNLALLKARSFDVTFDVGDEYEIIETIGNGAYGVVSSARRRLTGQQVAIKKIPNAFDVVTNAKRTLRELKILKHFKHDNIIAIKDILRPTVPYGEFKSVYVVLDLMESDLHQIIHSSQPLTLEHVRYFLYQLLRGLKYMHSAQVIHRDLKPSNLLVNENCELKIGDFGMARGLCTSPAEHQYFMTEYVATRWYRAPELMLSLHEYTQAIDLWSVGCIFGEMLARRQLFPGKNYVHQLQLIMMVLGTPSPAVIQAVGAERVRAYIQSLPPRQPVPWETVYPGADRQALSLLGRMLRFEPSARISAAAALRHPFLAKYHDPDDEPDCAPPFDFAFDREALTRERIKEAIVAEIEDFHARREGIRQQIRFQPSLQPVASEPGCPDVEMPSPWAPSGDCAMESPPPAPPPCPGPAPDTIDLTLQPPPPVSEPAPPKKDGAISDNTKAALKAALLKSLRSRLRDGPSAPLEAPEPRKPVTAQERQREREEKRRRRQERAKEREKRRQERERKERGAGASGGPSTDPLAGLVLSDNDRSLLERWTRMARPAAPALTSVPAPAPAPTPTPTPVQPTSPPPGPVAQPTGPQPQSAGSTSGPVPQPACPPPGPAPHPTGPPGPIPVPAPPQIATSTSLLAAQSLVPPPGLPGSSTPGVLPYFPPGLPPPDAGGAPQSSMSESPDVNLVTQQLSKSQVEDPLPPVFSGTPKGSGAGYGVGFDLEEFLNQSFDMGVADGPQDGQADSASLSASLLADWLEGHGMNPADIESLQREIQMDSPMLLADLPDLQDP
# [10] = molecular target: ATP-dependent translocase ABCB1 (Homo sapiens) (UniProt P08183); assay: MDR1 (ABCB1) efflux transporter inhibition, cell-based (AID 377; in the data active = fluorescence slope change above about 50%); details: MDR1-expressing cells, fluorescent substrate accumulation slope; stronger effect = higher value; concentration not given here
# Chain of ATP-dependent translocase ABCB1 (Homo sapiens) (P08183 whole entry, looked up): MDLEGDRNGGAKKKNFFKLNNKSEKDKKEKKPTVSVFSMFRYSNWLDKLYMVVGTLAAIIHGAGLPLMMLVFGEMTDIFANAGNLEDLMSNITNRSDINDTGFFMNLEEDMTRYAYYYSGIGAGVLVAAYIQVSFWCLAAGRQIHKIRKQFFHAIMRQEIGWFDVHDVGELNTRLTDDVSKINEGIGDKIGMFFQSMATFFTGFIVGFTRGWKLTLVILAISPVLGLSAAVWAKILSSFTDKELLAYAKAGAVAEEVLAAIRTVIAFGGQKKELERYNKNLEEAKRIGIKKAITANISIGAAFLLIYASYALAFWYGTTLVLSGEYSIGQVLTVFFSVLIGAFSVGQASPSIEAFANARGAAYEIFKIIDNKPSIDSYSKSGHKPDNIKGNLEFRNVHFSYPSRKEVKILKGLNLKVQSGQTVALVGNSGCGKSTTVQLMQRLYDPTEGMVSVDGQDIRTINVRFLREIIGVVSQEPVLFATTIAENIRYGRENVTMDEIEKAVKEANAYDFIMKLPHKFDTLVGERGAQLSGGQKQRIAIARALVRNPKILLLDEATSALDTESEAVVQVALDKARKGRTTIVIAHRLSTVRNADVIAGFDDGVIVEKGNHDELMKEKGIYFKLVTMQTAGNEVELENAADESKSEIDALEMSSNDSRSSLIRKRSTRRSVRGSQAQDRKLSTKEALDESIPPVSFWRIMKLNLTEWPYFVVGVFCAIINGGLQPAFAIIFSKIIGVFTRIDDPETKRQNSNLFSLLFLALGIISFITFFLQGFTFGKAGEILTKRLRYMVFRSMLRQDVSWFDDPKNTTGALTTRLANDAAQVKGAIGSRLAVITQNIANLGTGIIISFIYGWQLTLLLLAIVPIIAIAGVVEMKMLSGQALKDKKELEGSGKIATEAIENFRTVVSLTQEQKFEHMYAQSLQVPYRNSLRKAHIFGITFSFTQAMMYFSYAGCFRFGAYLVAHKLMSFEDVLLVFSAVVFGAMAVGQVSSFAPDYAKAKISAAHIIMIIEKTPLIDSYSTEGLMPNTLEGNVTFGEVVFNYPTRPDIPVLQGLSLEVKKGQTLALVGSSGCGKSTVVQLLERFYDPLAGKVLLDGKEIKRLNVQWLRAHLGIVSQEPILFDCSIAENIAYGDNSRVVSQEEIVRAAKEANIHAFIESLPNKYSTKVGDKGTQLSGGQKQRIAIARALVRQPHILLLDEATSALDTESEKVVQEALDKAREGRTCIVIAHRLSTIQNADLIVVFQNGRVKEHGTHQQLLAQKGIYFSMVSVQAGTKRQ
# [11] = LFS_MB_1R medulloblastoma cell growth inhibition, synergistic combos for chromothripsis tumors, cisplatin or BGB combos (AID 1671452; in the data active = inhibition above about 80%;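 note: cells exposed for 96 hours before readout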); details: LFS_MB_1R medulloblastoma cells, stronger effect = higher value
# [12] = CRL2098 osteosarcoma cell growth inhibition, synergistic combos for chromothripsis tumors, BGB or cisplatin IC20 combos (AID 1671454; in the data active = inhibition above about 80%;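 note: cells exposed for 96 h before readout; 0% = vehicle DMSO and 100% = killing by high DMSO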); details: CRL2098 osteosarcoma cells, drug combinations, stronger effect = higher value
# [13] = HD-MB03 medulloblastoma cell growth inhibition, synergistic combos for chromothripsis tumors, BGB or cisplatin IC20 combos (AID 1671455; in the data active = inhibition above about 83%;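 note: 0% = vehicle DMSO and 100% = high DMSO as cytotoxic control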); details: HD-MB03 medulloblastoma cells, stronger effect = higher value
# [14] = UWB1.289 ovarian carcinoma cell growth inhibition, synergistic combos for chromothripsis tumors, BGB or cisplatin combos (AID 1671456; in the data active = inhibition above about 80%;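 note: cells exposed to compound for four days; 0% = vehicle DMSO and 100% = killing by high DMSO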); details: UWB1.289 ovarian carcinoma cells, stronger effect = higher value
# [15] = LFS_MB_2R medulloblastoma cell growth inhibition, synergistic combos for chromothripsis tumors, cisplatin combos (AID 1671457; in the data active = inhibition above about 80%;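 note: cells exposed to compound for four days before readout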); details: LFS_MB_2R medulloblastoma cells, stronger effect = higher value
# [16] = UWB1.289_BRCA1 ovarian cancer growth, cell-based, BGB or cisplatin combinations (AID 1671459; in the data active = inhibition above about 80%); details: UWB1.289 BRCA1 ovarian carcinoma, drug combinations, stronger effect = higher value
# [17] = human astrocyte viability loss, single and combined drugs, cytotoxicity control for chromothriptic childhood tumor combination screen, cell-based, BGB or cisplatin IC20 combos (AID 1671460; in the data active = inhibition above about 80%;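 note: cells exposed to compounds for 96 hours before viability readout; 0% = vehicle and 100% = killing control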); details: Human astrocytes, drug combinations, stronger effect = higher value
# [18] = growth inhibition of BT084 medulloblastoma cells, cell-based, ICGC_MB145, cisplatin and BGB IC40 combos (AID 1671461; in the data active = inhibition above about 80%;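 note: cells exposed to drugs for 96 hours; 0% = vehicle DMSO and 100% = high DMSO full killing control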); details: drug combinations, stronger effect = higher value
# [19] = growth inhibition of RCMB18 medulloblastoma cells, cell-based, cisplatin and BGB IC40 combos (AID 1671462; in the data active = inhibition above about 80%;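 note: cells exposed to compound for four days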); details: stronger effect = higher value
# [20] = growth inhibition of CRL1545 osteosarcoma cells, cell-based, cisplatin and BGB IC20 combos (AID 1671464; in the data active = inhibition above about 80%;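 note: cells exposed to compound for 96 hours before readout; 0% = vehicle DMSO and 100% = high DMSO killing control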); details: stronger effect = higher value
# [21] = measured here: combination with cisplatin, at 0.5 µM
# [22] = measured here: combination with cisplatin, at 5 µM
smiles,measurement,setting,value
COc1cc2ncnc(Nc3ccc(F)c(Cl)c3)c2cc1OCCCN1CCOCC1,AC50,[1],19.1 µM (active)
same,AC50,[2],10.8 µM (active)
same,outcome,[3],inactive
same,outcome,[4],inactive
same,AC50,[5],38.2 µM (active)
same,outcome,[6],inactive
same,outcome,[7],inactive
same,z-score,[8],-0.29 (inactive) and 0.3 (inactive)
NCCCNCCSP(=O)(O)O,luciferase signal,[9],52 AU (inactive)
same,z-score,[8],0.585 (inactive) and 0.25 (inactive)
OC(CCN1CCCCC1)(c1ccccc1)C1CC2C=CC1C2 (configuration not stated),fluorescence slope change,[10],23% (inactive)
same,outcome,[1],inactive
same,outcome,[2],inactive
same,outcome,[4],inactive
same,outcome,[5],inactive
same,outcome,[6],inactive
same,outcome,[7],inactive
same,luciferase signal,[9],60 AU (inactive)
same,z-score,[8],-0.86 (inactive)
COc1c(C)c2c(c(O)c1C/C=C(\C)CCC(=O)OCCN1CCOCC1)C(=O)OC2,outcome,[5],inactive
same,z-score,[8],1.7 (inactive)
C#CCN(C)CCCOc1ccc(Cl)cc1Cl,z-score,[8],-0.39 (inactive)
Nc1cc(C(Cl)=C(Cl)Cl)c(S(N)(=O)=O)cc1S(N)(=O)=O,outcome,[1],inactive
same,outcome,[2],inactive
same,outcome,[3],inactive
same,outcome,[4],inactive
same,outcome,[5],inactive
same,outcome,[6],inactive
same,outcome,[7],inactive
CCN(CC)C(=O)c1ccc(O)c(OC)c1,fluorescence slope change,[10],53.1% (active)
same,luciferase signal,[9],52 AU (inactive)
same,z-score,[8],0.21 (inactive)
CCCN(CCC)CCc1cccc2c1CC(=O)N2,luciferase signal,[9],48 AU (inactive)
same,z-score,[8],0.47 (inactive)
CC(C)Cn1cnc2c(N)nc3ccccc3c21,AC50,[1],18.7 µM (active)
same,AC50,[2],20.9 µM (active)
same,outcome,[3],inactive
same,outcome,[5],inactive
same,outcome,[6],inactive
same,outcome,[7],inactive
same,z-score,[8],0.245 (inactive)
CNCCCC1c2ccccc2C=Cc2ccccc21,luciferase signal,[9],40 AU (inactive)
same,z-score,[8],-1.15 (inactive)
NC(N)=NC(N)=NCCc1ccccc1,fluorescence slope change,[10],100% (active)
same,outcome,[1],inactive
same,outcome,[2],inactive
same,outcome,[3],inactive
same,outcome,[4],inactive
same,outcome,[5],inactive
same,outcome,[6],inactive
same,outcome,[7],inactive
same,luciferase signal,[9],40 AU (inactive)
same,z-score,[8],-2.58 (inactive)
Cn1c(=O)c2c(ncn2CC2OCCO2)n(C)c1=O,outcome,[3],inactive
same,outcome,[4],inactive
same,outcome,[6],inactive
same,outcome,[7],inactive
same,z-score,[8],0.585 (inactive)
Cc1nc(Nc2ncc(C(=O)Nc3c(C)cccc3Cl)s2)cc(N2CCN(CCO)CC2)n1,AC50,[1],16.6 µM (active)
same,AC50,[2],16.6 µM (active)
same,AC50,[3],14.8 µM (active)
same,AC50,[4],14.8 µM (active)
same,outcome,[5],inactive
same,AC50,[6],7.42 µM (active)
CC(C)(Oc1ccc(C2CC2(Cl)Cl)cc1)C(=O)O (configuration not stated),outcome,[1],inactive
same,outcome,[3],inactive
same,outcome,[4],inactive
same,outcome,[5],inactive
same,outcome,[6],inactive
same,outcome,[7],inactive
same,z-score,[8],0.695 (inactive)
O=[N+]([O-])c1ccc(O)c2ncccc12,AC50,[3],3.32 µM (active)
same,AC50,[4],9.34 µM (active)
same,AC50,[6],2.95 µM (active)
same,IC50,[7],23.5 µM (active)
COc1cccc2c1C(=O)c1c(O)c3c(c(O)c1C2=O)C[C@@](O)(C(C)=O)C[C@@H]3O[C@H]1C[C@H](N)[C@H](O)[C@H](C)O1,AC50,[1],0.0332 µM (active)
same,AC50,[2],0.0469 µM (active)
same,AC50,[3],0.742 µM (active)
same,AC50,[4],0.742 µM (active)
same,AC50,[6],0.742 µM (active)
same,IC50,[7],3.32 µM (active)
same,luciferase signal,[9],300 AU (active)
same,z-score,[8],-2.16 (inactive)
O=C(O)c1cc(=O)[nH]c(=O)[nH]1,outcome,[1],inactive
same,outcome,[2],inactive
same,outcome,[3],inactive
same,outcome,[4],inactive
same,outcome,[5],inactive
same,outcome,[6],inactive
same,outcome,[7],inactive
same,inhibition,[11]; at 0.5 µM,-8.32% (inactive) and -28.4% (inactive)
same,inhibition,"[11]; measured here: combination with BGB IC40, at 0.05 µM",-17.9% and -11.5%
same,inhibition,[11]; [21],16.2% and -37.9%
same,inhibition,[11]; [22],-31% and -23.1%
same,inhibition,[12]; at 0.5 µM,2.38% (inactive) and -59.4% (inactive)
same,inhibition,"[12]; measured here: combination with BGB at IC20, at 0.5 µM",-8.75% and -29.4%
same,inhibition,"[12]; measured here: combination with cisplatin at IC20, at 0.5 µM",11.3% and -77.4%
same,inhibition,[13]; at 0.5 µM,6.65% (inactive) and -10.7% (inactive)
same,inhibition,"[13]; measured here: combo with BGB at IC20, at 0.5 µM",8.02% and -14.5%
same,inhibition,"[13]; measured here: combo with cisplatin at IC20, at 0.5 µM",1.03% and -2.03%
same,inhibition,[14]; at 0.5 µM,9.26% (inactive) and -11.7% (inactive)
same,inhibition,"[14]; measured here: inhibition with BGB combination, at 0.05 µM",1.2% and -34.8%
same,inhibition,"[14]; measured here: inhibition with cisplatin combination, at 0.05 µM",-6.87% and -27.5%
same,inhibition,[15]; at 0.5 µM,8.17% (inactive) and -25% (inactive)
same,inhibition,[15]; [21],-0.428% and -22.3%
same,inhibition,[15]; [22],15.8% and -23.2%
same,inhibition,"[16]; BGB combination, concentration series, at 5 µM",11.8% and -20.6%
same,inhibition,[16]; at 0.5 µM,7.12% (inactive) and -21.5% (inactive)
same,inhibition,"[16]; cisplatin combination, concentration series, at 5 µM",16.5% and -12.9%
same,inhibition,[17]; at 0.5 µM,6.1% (inactive) and -13.7% (inactive)
same,inhibition,"[17]; measured here: combo with BGB IC20, at 0.5 µM",3.75% and -11.6%
same,inhibition,"[17]; measured here: combo with cisplatin IC20, at 0.5 µM",18.5% and -10.3%
same,inhibition,[18]; at 0.5 µM,0.676% (inactive) and -23.4% (inactive)
same,inhibition,"[18]; cisplatin combination, at 0.5 µM",4.02% and -10.6%
same,inhibition,"[18]; cisplatin combination, at 5 µM",-30.1% and 9.58%
same,inhibition,"[18]; measured here: BGB IC40 combination 0.05 uM, at 0.05 µM",29.1% and 10.4%
same,inhibition,"[18]; single agent, at 5 µM",10.6% and -23.7%
same,inhibition,[19]; at 0.5 µM,4.65% (inactive) and -11.2% (inactive)
same,inhibition,"[19]; cisplatin combo, at 5 µM",33.1% and 20.6%
same,inhibition,"[19]; measured here: BGB IC40 combination, at 0.05 µM",20.2% and -17.2%
same,inhibition,[19]; [21],10.8% and 27.7%
same,inhibition,"[19]; single agent, at 5 µM",-13.7% and -20.9%
same,inhibition,[20]; at 0.5 µM,-2.03% (inactive) and 7.29% (inactive)
same,inhibition,"[20]; measured here: with BGB IC20 combination, at 0.5 µM",-9.08% and 1.78%
same,inhibition,"[20]; measured here: with cisplatin IC20 combination, at 0.5 µM",1.49% and 10%
same,inhibition,"[20]; single agent, at 0.05 µM",0.986% and -9.64%
same,inhibition,"[20]; single agent, at 5 µM",-15.6% and -9.76%
